Experimental findings from PubChem BioAssay are described below.

SMILES strings stand for the structures. The source made the active and inactive calls. Unless noted, how the calls were made is not given here.

Assay [1] is described as follows: compounds binding Alexa647 anti-His antibody – biochemical, small-molecule microarray, 635 nm fluorescence, artefact control for SMM control protein annotation, primary screen (AID 1128).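 Further: score merges feature fluorescence with signal-to-noise for each printed compound spot.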 The settings on record: higher = more signal.
Assay [2] relates to Human papillomavirus type 1a E7 protein (residues 1-88). Kind of assay: HPV1a E7 small-molecule binders, primary screen, biochemical, small-molecule microarray, residues 1-88, 635 nm (AID 1129). To be noted: small-molecule microarray binding, fluorescence 635 nm; higher = more signal.
Assay [3] addresses Focal adhesion kinase 1 (Homo sapiens) (UniProt Q05397). Put plainly: PTK2 protein binding on printed compound slides – biochemical, small-molecule microarray, 635/667 nm fluorescence, BSA, DTT, primary screen (AID 1130).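 Further: composite of spot emission at 667 nm and signal to noise over triplicate slides.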 The settings on record: 635 nm fluorescence, higher = more signal.
The test system of assay [4] is Fibrinogen (Alexa647-labelled). Kind of assay: Alexa647-fibrinogen binding to printed small molecules – biochemical, small-molecule microarray, 635/667 nm fluorescence, artefact control for SMM control-protein annotation, profiling panel (AID 1131).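 Further: z-score merges 667 nm fluorescence with per-spot signal-to-noise over triplicate slides.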 To be noted: fibrinogen-A647 binding fluorescence, higher = more signal.
For assay [5], the target named is Follistatin (Homo sapiens) (UniProt P19883). Kind of assay: FST protein binding to printed compounds – biochemical, small-molecule microarray, 635/667 nm fluorescence, primary screen (AID 1132). To be noted: 635 nm fluorescence, higher = more signal.
Sequence of Follistatin (Homo sapiens) (P19883 whole entry, looked up): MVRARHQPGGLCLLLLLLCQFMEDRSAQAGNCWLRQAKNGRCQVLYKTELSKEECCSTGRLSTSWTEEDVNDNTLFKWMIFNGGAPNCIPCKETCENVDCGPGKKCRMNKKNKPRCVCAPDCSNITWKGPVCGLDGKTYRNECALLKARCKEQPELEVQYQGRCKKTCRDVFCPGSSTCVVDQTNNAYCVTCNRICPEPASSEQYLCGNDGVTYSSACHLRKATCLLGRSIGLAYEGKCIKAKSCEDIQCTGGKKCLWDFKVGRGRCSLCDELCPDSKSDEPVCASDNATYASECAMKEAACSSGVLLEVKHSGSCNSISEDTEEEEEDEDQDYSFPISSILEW
For assay [6], the target named is Fibroblast growth factor 2 (Homo sapiens) (UniProt P09038). Kind of assay: basic fibroblast growth factor binding to printed compounds – biochemical, small-molecule microarray, 635/667 nm fluorescence, primary screen (AID 1133). To be noted: FGF2, fluorescence 635/667, higher = more signal.
Sequence of Fibroblast growth factor 2 (Homo sapiens) (P09038 whole entry, looked up): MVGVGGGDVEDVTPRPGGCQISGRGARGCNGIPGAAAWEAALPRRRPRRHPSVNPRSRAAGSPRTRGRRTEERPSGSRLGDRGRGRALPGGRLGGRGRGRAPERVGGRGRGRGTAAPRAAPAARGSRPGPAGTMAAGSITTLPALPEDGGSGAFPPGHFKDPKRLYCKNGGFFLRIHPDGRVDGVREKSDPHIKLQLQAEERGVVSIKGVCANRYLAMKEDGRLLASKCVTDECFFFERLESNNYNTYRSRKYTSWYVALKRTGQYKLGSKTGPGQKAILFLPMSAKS
The nature of assay [7]: JC-1 mitochondrial potential readout, lung cancer cells – cell-based, A549, JC-1 fluorescence, basal, 24 h, 100 nL, profiling panel (AID 1138).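 Further: A549 lung adenocarcinoma cells under basal conditions with no added stimulus; test concentration not given here.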 To be noted: higher = more signal.
For another assay, the system named is Lefty1. Put plainly: Lefty1 protein binding to printed compounds – biochemical, small-molecule microarray, 635/667 nm fluorescence, primary screen (AID 1139). To be noted: fluorescence 635/667, higher = more signal.
The test system of assay [8] is wheat germ agglutinin (Triticum aestivum), Alexa647-labelled. Put plainly: Alexa647-WGA lectin binding to printed small molecules – biochemical, small-molecule microarray, 635/667 nm fluorescence, artefact control for SMM control-protein annotation, profiling panel (AID 1140).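 Further: score merges 667 nm feature emission with signal to noise over triplicate slides.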 The settings on record: WGA-A647 binding, 635 nm fluorescence, higher = more signal.
Assay [9] addresses Luciferin 4-monooxygenase (Photinus pyralis) (UniProt P08659). Put plainly: inhibition of purified Photinus pyralis luciferase – biochemical, luminescence, purified enzyme, 2006 set, primary screen (AID 1141).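 Further: cell-free assay with purified firefly luciferase at 100 ng per well in PBS; test concentration not given here.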 The settings on record: purified firefly luciferase, SteadyGlo luminescence, 30 min; higher = more signal, called active from +8 up or from −8 down.
The subject of assay [10] is Wnt5a (protein binding on small-molecule microarray). Kind of assay: small molecules binding Wnt5a protein – biophysical, small-molecule microarray, 635/667 nm fluorescence, primary screen (AID 1142).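 Further: fluorescence read at 667 nm with signal to noise per printed feature.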 To be noted: 635 nm fluorescence, higher = more signal.
The nature of assay [11]: ATP-based viability of Huh7 replicon cells – cell-based, CellTiter-Glo luminescence, basal, 48 h, cytotoxicity control for HCV replication inhibitor project, primary screen (AID 1143).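 Further: Huh7 hepatoma cells carrying a hepatitis C replication reporter with no stimulus; test concentration not given here.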 To be noted: higher = more signal, called active from +8 up or from −8 down.
Assay [12] can be described thus: Pseudomonas biofilm growth suppression – PAO1 strain, BacTiter-Glo luminescence, LB-PBS, primary screen (AID 1144). The settings on record: P. aeruginosa PAO1 biofilm, 12 h, higher = more signal.
Assay [13] is described as follows: basal CRE-LacZ reporter activity in PC12 – cell-based, unstimulated, primary screen (AID 1145). The settings on record: no forskolin, luminescence, 4.5 h, higher = more signal, called active from +8 up or from −8 down.
The nature of assay [14]: forskolin-driven CRE-LacZ activity in PC12 – cell-based, CRE-LacZ reporter, forskolin-stimulated, primary screen (AID 1146).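 Further: PC12 cells with 6xCRE LacZ reporter stimulated by forskolin 10 µM; beta-galactosidase reporter signal reflecting CREB driven transcription.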 The settings on record: luminescence, 4.5 h, higher = more signal, called active from +8 up or from −8 down.
The target in assay [15] is Streptavidin (Streptomyces avidinii) (UniProt P22629). Kind of assay: compounds binding control protein streptavidin – biophysical, small-molecule microarray, 635/667 nm fluorescence, artefact control for SMM compound annotation, primary screen (AID 1147).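 Further: signal reflects streptavidin binding to arrayed compounds as a control protein.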 To be noted: higher = more signal.
Sequence of Streptavidin (Streptomyces avidinii) (P22629 whole entry, looked up): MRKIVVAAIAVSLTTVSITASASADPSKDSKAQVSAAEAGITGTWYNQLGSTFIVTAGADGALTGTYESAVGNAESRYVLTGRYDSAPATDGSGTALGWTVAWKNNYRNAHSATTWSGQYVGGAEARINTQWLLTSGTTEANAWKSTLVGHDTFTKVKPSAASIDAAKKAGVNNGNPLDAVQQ
A short description of assay [16]: probe aInhba binding on compound microarray – biochemical, small-molecule microarray, 635/667 nm fluorescence, primary screen (AID 1148).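 Further: score merges 667nm spot fluorescence with signal-to-noise for antibody binding to printed compounds.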 The settings on record: higher = more signal.
The target in assay [17] is Torsin-1A (Homo sapiens) (UniProt O14656). Put plainly: TOR1A wild-type binding on microarray – cell lysate, small-molecule microarray, lysate, 635/667 nm, primary screen (AID 1149). The settings on record: COS7 hTOR1A-WT lysate, 635 nm fluorescence, higher = more signal.
Sequence of Torsin-1A (Homo sapiens) (O14656 whole entry, looked up): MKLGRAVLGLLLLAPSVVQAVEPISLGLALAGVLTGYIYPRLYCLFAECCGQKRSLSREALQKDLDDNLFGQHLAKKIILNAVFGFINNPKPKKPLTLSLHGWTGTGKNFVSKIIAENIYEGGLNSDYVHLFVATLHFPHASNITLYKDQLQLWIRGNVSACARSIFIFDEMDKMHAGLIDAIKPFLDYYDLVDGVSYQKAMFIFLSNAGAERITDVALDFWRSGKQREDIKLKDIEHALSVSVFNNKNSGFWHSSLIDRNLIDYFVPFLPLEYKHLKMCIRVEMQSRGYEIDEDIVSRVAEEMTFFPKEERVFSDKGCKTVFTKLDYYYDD
For assay [18] the target is unchanged. Put plainly: torsin A mutant lysate binding on microarrays – cell lysate, small-molecule microarray, COS7 lysate, 635/667 nm fluorescence, primary screen (AID 1150).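 Further: score pools 667 nm emission and signal to noise measuring lysate protein binding.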 The settings on record: COS7 hTOR1A mutant lysate, 635 nm fluorescence, higher = more signal.
The test system of assay [19] is Sonic hedgehog protein (Shh). Put plainly: Sonic hedgehog microarray binding compounds – biochemical, small-molecule microarray, 635/667 nm fluorescence, primary screen (AID 1151).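 Further: Shh protein binding to compounds spotted on small-molecule microarray slides; score combines spot fluorescence intensity with signal-to-noise across triplicate slides.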 The settings on record: 635 nm fluorescence, higher = more signal.

Sequence of Focal adhesion kinase 1 (Homo sapiens) (Q05397 whole entry, looked up): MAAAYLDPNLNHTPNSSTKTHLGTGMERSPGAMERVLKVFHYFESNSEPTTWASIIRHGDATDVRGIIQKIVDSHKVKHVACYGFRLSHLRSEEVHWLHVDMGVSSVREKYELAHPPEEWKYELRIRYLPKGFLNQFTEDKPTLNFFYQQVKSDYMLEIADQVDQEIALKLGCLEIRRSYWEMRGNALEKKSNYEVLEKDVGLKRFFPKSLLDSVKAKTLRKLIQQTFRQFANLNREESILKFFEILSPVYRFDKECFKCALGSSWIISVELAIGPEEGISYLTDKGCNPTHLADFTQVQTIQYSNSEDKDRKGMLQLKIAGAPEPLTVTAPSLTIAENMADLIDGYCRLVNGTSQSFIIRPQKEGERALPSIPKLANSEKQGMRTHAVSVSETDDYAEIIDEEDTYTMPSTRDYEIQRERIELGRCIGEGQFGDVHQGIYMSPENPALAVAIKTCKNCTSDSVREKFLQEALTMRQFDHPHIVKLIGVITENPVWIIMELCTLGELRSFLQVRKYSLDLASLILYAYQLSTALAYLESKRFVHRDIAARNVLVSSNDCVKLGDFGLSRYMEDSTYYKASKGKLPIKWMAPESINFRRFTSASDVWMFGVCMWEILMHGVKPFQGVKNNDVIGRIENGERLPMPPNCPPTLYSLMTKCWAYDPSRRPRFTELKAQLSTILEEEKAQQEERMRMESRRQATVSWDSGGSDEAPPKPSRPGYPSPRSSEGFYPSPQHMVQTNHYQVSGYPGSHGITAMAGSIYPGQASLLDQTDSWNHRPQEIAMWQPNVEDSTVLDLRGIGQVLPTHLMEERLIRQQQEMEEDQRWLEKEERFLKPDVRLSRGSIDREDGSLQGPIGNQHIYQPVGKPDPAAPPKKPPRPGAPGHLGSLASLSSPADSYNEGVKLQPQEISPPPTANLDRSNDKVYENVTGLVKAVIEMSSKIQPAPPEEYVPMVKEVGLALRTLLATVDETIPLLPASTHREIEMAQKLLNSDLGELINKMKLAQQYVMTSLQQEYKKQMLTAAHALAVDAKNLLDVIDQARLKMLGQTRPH
Sequence of Luciferin 4-monooxygenase (Photinus pyralis) (P08659 whole entry, looked up): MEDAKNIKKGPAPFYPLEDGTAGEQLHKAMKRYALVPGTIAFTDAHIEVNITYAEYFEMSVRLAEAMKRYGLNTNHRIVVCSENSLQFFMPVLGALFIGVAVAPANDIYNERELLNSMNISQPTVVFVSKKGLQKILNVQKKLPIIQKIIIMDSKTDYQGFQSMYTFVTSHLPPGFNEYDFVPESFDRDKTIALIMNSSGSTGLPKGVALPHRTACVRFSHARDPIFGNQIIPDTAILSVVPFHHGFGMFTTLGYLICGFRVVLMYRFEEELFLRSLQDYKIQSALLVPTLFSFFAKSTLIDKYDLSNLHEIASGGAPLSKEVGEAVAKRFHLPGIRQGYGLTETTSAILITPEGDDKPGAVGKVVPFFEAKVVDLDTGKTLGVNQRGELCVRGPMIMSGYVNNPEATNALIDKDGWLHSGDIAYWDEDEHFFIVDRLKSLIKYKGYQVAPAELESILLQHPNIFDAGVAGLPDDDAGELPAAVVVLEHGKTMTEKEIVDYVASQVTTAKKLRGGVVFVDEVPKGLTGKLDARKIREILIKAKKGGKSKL

In the case of `Cc1ccc(C(C)CC(O)C2C=CC3C(=O)N(c4ccccc4)C(=O)C3N2Nc2ccc(C(C)C)cc2)o1` (stereo not given), the composite z-score was 0.953 in assay [1]; 1.16 in assay [2]; 0.423 in assay [3]; 0.59 in [4]; 0.75 in assay [5]; -0.14 in assay [6]. The composite z-score is -0.795 with Lefty1; 1.15 in assay [8]; 0.301 in assay [10]; 1.33 in assay [15]; 0.343 in assay [16]; 0.216 in the assay with Torsin-1A (Homo sapiens) [17]. Besides, the composite z-score with Torsin-1A (Homo sapiens) [18] was found to be 0.715; in [19], 0.154. Further, the z-score in assay [7] is -0.678; in [9], -0.528 (inactive); in [11], 0.183 (inactive); in [12] it was -0.203 (inactive); in assay [13], 0.246 (inactive); in assay [14] it was 0.0702 (inactive).
On to `CC1CC/C=C\[C@H]2OC34C=CCN(c5ccc6ccccc6c5)C(=O)[C@H]3N(C(CO)C(C)C)C(=O)[C@@H]4C2C(=O)O1` (stereo not given in full), for which the composite z-score was 1.22 in assay [1]; 0.29 in assay [2]; 1.33 in assay [3]; -1.01 in [4]; 0.136 in [5]; -0.282 in assay [6]. In addition, the composite z-score is 0.0964 with Lefty1; 1.08 in assay [8]; -0.257 in [10]; -0.217 in assay [15]; 0.0028 in assay [16]; -1.06 in the assay with Torsin-1A (Homo sapiens) [17]. Moreover, the composite z-score with Torsin-1A (Homo sapiens) [18] is -0.477; in assay [19], 0.485. Besides, the z-score is 0.254 in assay [7]; -0.776 (inactive) in assay [9]; -0.0047 (inactive) in assay [11]; 1.27 (inactive) in [12]; -0.0939 (inactive) in assay [13]; -0.714 (inactive) in [14].
As for `O=C1c2ccccc2[C@](Cc2ccccc2I)(C(=O)NCCN2CCOCC2)[C@H](c2ccc(CO)cc2)N1Cc1ccccc1`, the composite z-score in assay [1] amounted to 0.0765; in assay [2] it was 1.2; in [3] it was 0.964; in assay [4], 0.598; in [5], 1.26; in [6] it was 0.146. Also, the composite z-score with Lefty1 was 0.98; in assay [8], 0.458; in assay [10] it was 0.265; in assay [15] it was 1.17; in [16] it was 0.444; in the assay with Torsin-1A (Homo sapiens) [17] it was 0.0373. For the same compound, the composite z-score in the assay with Torsin-1A (Homo sapiens) [18] worked out at 0.802; in [19] it was 1.21. In addition, the z-score in assay [7] was 0.803; in [9], -0.0588 (inactive); in assay [11] it was -1.98 (inactive); in assay [12], 0.536 (inactive); in assay [13], 0.649 (inactive); in assay [14], 0.413 (inactive).
As to `COCCOC(=O)N1C(=O)[C@@]2(c3cc(C#CC4(O)CCCCCC4)ccc31)[C@H](C(=O)N1CCCCCCC1)[C@H]1C(=O)O[C@H](c3ccccc3)[C@H](c3ccccc3)N1[C@@H]2c1ccc(OCCO)cc1`, the composite z-score in [1] was determined as 2.68; in assay [2] it was 1.24; in [3], 1.13; in assay [4] it was 0.95; in assay [5], 1.49; in [6] it was 1.77. Further, the composite z-score was 1.7 in the assay with Lefty1; 1.09 in [8]; 1.19 in [10]; 2.63 in assay [15]; 1.85 in [16]; 1.25 with Torsin-1A (Homo sapiens) [17]. The composite z-score stood at 1.8 in the assay with Torsin-1A (Homo sapiens) [18] and 2.17 in assay [19]. Also, the z-score is -1.18 in assay [7]; -2.13 (inactive) in [9]; -3.66 (inactive) in [11]; 0.629 (inactive) in assay [12]; 0.623 (inactive) in assay [13]; -0.532 (inactive) in [14].
For `CCOC(=O)[C@H]1C/C=C/C[C@H](C(=O)OCC)C(=O)O[C@H]2[C@@H](OC)O[C@H](CO)[C@@H](OC(=O)CCc3ccccc3)[C@@H]2OC1=O`, the composite z-score is 0.522 in assay [1]; -0.267 in assay [2]; -0.542 in assay [3]; 0.0772 in assay [4]; -0.502 in assay [5]; -0.924 in assay [6]. Besides, the composite z-score is -0.172 in the assay on Lefty1; -0.185 in assay [8]; -0.581 in [10]; -0.345 in assay [15]; 0.788 in [16]; -0.407 in the assay with Torsin-1A (Homo sapiens) [17]. Moreover, the composite z-score with Torsin-1A (Homo sapiens) [18] was -0.532; in assay [19], -0.0617. For the same compound, the z-score is 3.06 in [7]; 0.418 (inactive) in assay [9]; -1.31 (inactive) in assay [11]; -1.28 (inactive) in assay [12]; -0.475 (inactive) in assay [13]; -0.0955 (inactive) in assay [14].
